# Measured values from PubChem BioAssay.
# Calls of active or inactive are those of the source. Rule as the data show it: active = fold change permeability below about 0.7 or above about 1.3; inactive = in between.
# Assay: compounds altering in vitro BBB leakiness – cell-based, FITC-avidin fluorescence, HTS, primary screen (AID 1963498); also: test concentration not given here
# Settings: brain endothelial barrier, actives lie on both sides
row,Structure (SMILES),fold change permeability
1,COCCOC(=O)C1=C(C)NC(C)=C(C(=O)OC(C)C)C1c1cccc([N+](=O)[O-])c1 (configuration not stated),0.7 (active)
2,O=C1OC(=O)C2C3CCC(O3)C12 (configuration not stated),0.9 (inactive)
3,CC(C)c1cc(/C=C(\C#N)C(=O)NCCCc2ccccc2)cc(C(C)C)c1O,0.8 (inactive)
4,CCc1ccc(OCC(=O)Nc2ccc(F)c([N+](=O)[O-])c2)cc1,1.1 (inactive)
5,COC(=O)c1c(C)[nH]c(C)c1C(=O)c1ccccc1Cc1ccccc1,1.2 (inactive)
6,NC[C@@H]1O[C@H](c2ccccc2)Cc2c1ccc(O)c2O,1.3 (active)
7,COc1ccc(CCN(C)CCCC(C#N)(c2cc(OC)c(OC)c(OC)c2)C(C)C)cc1OC (configuration not stated),0.9 (inactive)
8,NC(=O)NO,1.1 (inactive)
9,CN(C(=O)CCCOc1ccc2[nH]c(=O)ccc2c1)C1CCCCC1,0.9 (inactive)
10,Cc1ccc(S(=O)(=O)/C=C/C#N)cc1,1.1 (inactive)
11,COc1ccc(S(=O)(=O)Nc2nc(-c3cccc([N+](=O)[O-])c3)cs2)cc1OC,0.9 (inactive)
12,CNC1(C)C2CCC(C2)C1(C)C (configuration not stated),0.8 (inactive)
13,C[N+](C)(C)CCOP(=O)(O)OP(=O)([O-])OC[C@H]1O[C@@H](n2ccc(N)nc2=O)C(O)[C@H]1O (some centres not stated),1.1 (inactive)
14,CC1=C(C(=O)O)N2C(=O)[C@@H](NC(=O)[C@H](N)C3=CCC=CC3)[C@H]2SC1,0.9 (inactive)
15,N[C@@H](CCC(=O)N[C@@H](CSN=O)C(=O)NCC(=O)O)C(=O)O,0.8 (inactive)
16,CNCCC(Oc1ccccc1C)c1ccccc1 (configuration not stated),0.7 (active)
17,NCCCC(N)(C(=O)O)C(F)F (configuration not stated),0.8 (inactive)
18,O=C(Cc1ccccc1)Nc1nnc(CCSCCc2nnc(NC(=O)Cc3ccccc3)s2)s1,1.5 (active)
19,CCN(CC)CCOC(=O)c1cc(Cl)c(N)cc1OC,1.1 (inactive)
20,CC12CC3CC(C)(C1)CC(N)(C3)C2,0.8 (inactive)
21,CNS(=O)(=O)CCc1ccc2[nH]cc(C3CCN(C)CC3)c2c1,1 (inactive)
22,O=c1ccc2ccc(O)c(O)c2o1,1.2 (inactive)
